Source: PubChem BioAssay
RecA intein inh: blocks M. tuberculosis RecA intein splicing; actives 0.75% (n = 290,000); inhibition, % (test concentration not listed); AID 2221; cell-free RecA intein splicing, fluorescence; P9WHJ3; in the data active = inhibition above about 30%
Target sequence (P9WHJ3 whole entry, looked up): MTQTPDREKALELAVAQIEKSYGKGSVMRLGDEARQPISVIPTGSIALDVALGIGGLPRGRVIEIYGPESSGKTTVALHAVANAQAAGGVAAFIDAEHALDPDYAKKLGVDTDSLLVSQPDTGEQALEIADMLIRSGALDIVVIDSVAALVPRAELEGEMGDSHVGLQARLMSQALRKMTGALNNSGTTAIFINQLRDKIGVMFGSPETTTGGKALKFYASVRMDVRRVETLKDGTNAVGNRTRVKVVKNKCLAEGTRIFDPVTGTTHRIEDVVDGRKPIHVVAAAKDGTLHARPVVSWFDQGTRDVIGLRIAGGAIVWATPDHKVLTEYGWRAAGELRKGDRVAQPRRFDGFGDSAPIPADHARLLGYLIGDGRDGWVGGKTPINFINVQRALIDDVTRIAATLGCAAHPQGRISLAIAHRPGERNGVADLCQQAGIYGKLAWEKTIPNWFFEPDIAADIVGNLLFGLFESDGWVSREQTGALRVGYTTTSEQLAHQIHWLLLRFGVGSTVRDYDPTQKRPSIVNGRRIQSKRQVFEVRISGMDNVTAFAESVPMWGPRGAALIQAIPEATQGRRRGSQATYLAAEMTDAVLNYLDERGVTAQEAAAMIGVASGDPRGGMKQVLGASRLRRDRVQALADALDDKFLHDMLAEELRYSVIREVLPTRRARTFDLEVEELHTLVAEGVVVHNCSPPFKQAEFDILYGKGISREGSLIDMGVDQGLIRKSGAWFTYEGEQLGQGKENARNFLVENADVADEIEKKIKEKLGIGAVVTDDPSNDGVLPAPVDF
FadD28 FP inh: M. tuberculosis FadD28 bisubstrate binding inhibition. FadD28 bisubstrate probe binding, fluorescence polarization. inhibition, % at 12.5 µM. actives 0.22% (n = 360,000). AID 588549; in the data active = inhibition above about 8.5%, passing the limit was not always enough
UGM FP inh: blocks M. tuberculosis UGM enzyme; P9WIQ1; purified UGM, fluorescence polarization probe displacement; actives 0.06% (n = 320,000); inhibition, % at 10 µM; in the data active = inhibition above about 10%, passing the limit was not always enough
PrP 5UTR inh: suppresses PrP 5' UTR mRNA reporter expression. cell-based PrP 5' UTR mRNA reporter, plate reader. inhibition, % (no concentration beside the values). actives 0.35% (n = 340,000); in the data active = inhibition above about 52%
Rv3671c inh: inhibitors of M. tuberculosis serine protease Rv3671c | P9WHR9 | inhibition, % at 5.96 µM | actives 0.048% (n = 320,000) | AID 2606; in the data active = inhibition above about 38%;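 note: extracellular domain of Rv3671c used as enzyme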
BJeLR lethal: kills HRASV12-expressing BJeLR cells | inhibition, % (no concentration beside the values) | actives 0.17% (n = 300,000) | BJeLR (HRASV12) viability, CellTiter-Glo ATP luminescence, 48 h | AID 1554; in the data active = inhibition above about 50%
Hits are given with their value; - = inactive; ? = inconclusive; . = not tested or not shown. Hits are enriched below; roughly 1.3% of the tested compounds scored in any of these assays.

SMILES | RecA intein inh | FadD28 FP inh | UGM FP inh | PrP 5UTR inh | Rv3671c inh | BJeLR lethal
CCOC(=O)c1c(NS(=O)(=O)c2ccc(Br)cc2)sc2c1CCC2 | - | 11.6 | - | - | - | -
O=C1C[C@@H]2C(=O)N(c3ccccc3)C(=O)[C@@H]2[C@@H]2CN(S(=O)(=O)c3ccccc3)[C@@H](c3ccccc3)[C@H]12 | . | - | . | . | . | .
Cc1nn(-c2ccccc2)c2c1C(c1ccc([N+](=O)[O-])cc1)C(C#N)=C(N)O2 (configuration not stated) | - | - | - | - | - | -
Cc1nn(C)c(C)c1C1C(C#N)=C(N)Oc2n[nH]c(C)c21 (configuration not stated) | 43 | - | - | - | - | -
CC(=O)Oc1ccc(N(C(C)=O)S(=O)(=O)c2ccc(C)cc2C)c2ccccc12 | - | - | - | - | . | -
CC1=C(C)/C(=N\OS(=O)(=O)c2ccccc2)C=CC1=O | 41.4 | - | - | - | - | 84.3
CCN(CC)CCN1C(=O)/C(=C\c2ccc(Cl)c([N+](=O)[O-])c2)SC1=Nc1ccc(OC)cc1 | - | - | - | - | - | 87.7
COc1cc(OC)cc(-c2noc(-c3csc([C@@H]4C[C@H](O)[C@@H](CO)O4)n3)n2)c1 | . | - | . | . | . | .
CCCNC(=O)C1(C)CCCN(C(=O)c2ccccc2OC)C1 (configuration not stated) | . | - | . | . | . | .
N=c1n(CCN2CCCC2)c2ccccc2n1CC(O)c1ccco1 (configuration not stated) | - | - | 40.7 | - | - | -
COc1cc(/C=C2/C(=O)N(c3ccc(Br)cc3)N=C2C)cc(OC)c1OC | 63 | - | . | - | . | -
O=C1NC(=S)S/C1=C\c1ccc(SCc2ccccc2)o1 | . | 18.1 | - | - | - | .
COc1ccc(-c2ccncc2)cc1OC | - | - | - | - | - | -
Cc1ccc(Cl)c2c(N=Nc3ccccc3)c(O)[nH]c12 | - | - | 11 | - | . | -
CN(C)c1nc(N(C)C)nc(N(C#N)CN2C(=O)c3ccccc3S2(=O)=O)n1 | - | - | - | - | - | -
Oc1ccc(C=Nc2ccc3ncccc3c2)c(O)c1 | 52.7 | . | - | . | - | -
O=C(/C=C/c1ccccc1)NC(NC(=S)Nc1cccc(Cl)c1)C(Cl)(Cl)Cl (configuration not stated) | - | - | - | 79 | - | -
CCOC(=O)CSCC(=O)N1N=C(c2cccs2)CC1c1ccc(F)cc1 (configuration not stated) | 32 | - | - | - | - | -
NC(=O)CSc1nnc(NC(=O)C23CC4CC(CC(C4)C2)C3)s1 | - | - | - | - | - | -
COc1ccc(C(=O)N2c3ccccc3C=CC2C#N)cc1 (configuration not stated) | - | - | - | - | - | -
Cc1cc2nc3c(=O)n(CCc4ccccc4)c(=O)[nH]c3nc2cc1N | - | - | 17.1 | - | - | -
COC(=O)c1ccc(-n2c(C)cc(C(=O)CCl)c2C)cc1 | 34.7 | - | - | - | - | -
O=C1C(Cl)=C(N2CCCCCC2)C(=O)N1c1ccccc1Cl | - | - | - | - | - | -
Cc1oc2c(c1C(=O)O)C(=O)c1ccccc1C2=O | 67.7 | - | - | - | - | -
C=CCOc1ccc(/C=C2\SC(=S)N(C(C(=O)O)c3ccccc3)C2=O)cc1 (configuration not stated) | - | 14 | . | - | . | -
SMILES | RecA intein inh | FadD28 FP inh | UGM FP inh | PrP 5UTR inh | Rv3671c inh | BJeLR lethal
CN(Cc1ccccc1)C(=O)C(=O)c1c[nH]c2ccccc12 | . | - | . | . | . | .
CN(C)C(/C=C/Nc1cccc(Br)c1)=C(C#N)C#N | - | - | - | - | - | -
COc1cc(/C=C2\CC/C(=C\c3cc(OC)c(O)c(OC)c3)C2=O)cc(OC)c1O | . | ? | 17.3 | - | - | .
CC(=O)NC1C(=O)N(CCN2CCOCC2)c2ccc(Cl)cc21 (configuration not stated) | 46 | - | - | - | . | -
COc1cc(OC)c(OC)cc1/C=C1\Oc2cc(OCC(=O)N3Cc4ccccc4C[C@H]3C(=O)O)ccc2C1=O | - | 11.8 | - | - | - | -
O=C1C=CC(=O)c2c(O)c(CO)c(CO)c(O)c21 | . | 18.3 | . | - | . | .
COc1ccc(CN=Cc2c(O)[nH]c3ccccc23)cc1 | - | - | - | - | - | -
Brc1ccc(Oc2ccc(Br)cc2Br)c(Br)c1 | . | - | - | - | - | .
COC(=O)c1[nH]c2c(c1C)C(=O)CC(c1cccs1)C2 (configuration not stated) | - | - | - | - | - | 51
Cc1ccc(N(CCC#N)C(=O)CCl)cc1C | 56 | - | - | - | - | -
CC1(OC(=O)c2cnc3ccccc3n2)C(=O)C=C2C=C(C3CC3)OC=C2C1=O (configuration not stated) | - | . | - | . | 38 | -
OCCN(CCO)c1ccc(C(c2ccccc2Cl)c2ccc(N(CCO)CCO)cc2Cl)c(Cl)c1 | 32 | - | . | - | - | -
COc1ccccc1NC(=O)C1CCN(S(=O)(=O)c2cccs2)CC1 | . | - | 16.8 | - | - | .
CC(Cl)C(=O)Nc1c2c(nn1-c1ccccc1)CSC2 (configuration not stated) | - | - | - | - | - | -
Cn1nc([N+](=O)[O-])c(C(C#N)c2ccccn2)c(Cl)c1=O (configuration not stated) | 46 | - | - | - | - | .
COC(=O)c1ccc2c(c1O)C(=O)c1ccccc1C2=O | 44 | - | - | - | - | -
Cc1cc(Br)cn2c(Cc3ccsc3)c(C(C)(C)C)nc12 | . | - | . | . | . | .
CCn1nc([N+](=O)[O-])c(C(C#N)c2nc3cc(C(F)(F)F)ccc3s2)c(Cl)c1=O (configuration not stated) | - | 45 | - | - | - | -
Cc1ccn(CC(=O)N2CCCC(N3CCN(c4cccc(Cl)c4)CC3)C2)n1 (configuration not stated) | - | - | - | - | - | -
CC(/C=C1\SC(=S)N(NC(=O)c2cccc(O)c2)C1=O)=C\c1ccccc1 | 31 | - | - | - | - | -
COc1cc(/C=C(\C#N)c2nc3ccc(C)cc3[nH]2)cc([N+](=O)[O-])c1O | . | 30 | . | - | . | .
O=C(Nc1cccc([N+](=O)[O-])c1)NN1CCCCCC1 | . | - | . | - | . | .
O=[N+]([O-])c1cc(-c2nnc(Nc3ccc(O)cc3)c3ccccc23)ccc1N1CCOCC1 | 32 | - | - | - | - | -
Cc1ccc(-n2nc(C)c3c2OC(N)=C(C#N)C3c2ccc(F)cc2)cc1 (configuration not stated) | 60 | - | - | - | - | -
